Only a selection was taken, and hits are over-represented in it overall.
VDR inh – inhibitors of human vitamin D receptor; VDR-SRC2-3 peptide fluorescence polarization, 2 h; Potency, µM, for inactives: max response, negative = inhibition, usual class: inhibitors; hit rate 0.93% among 400,000; AID 504847; note: % is set by controls: 0 for no effect and ±100 for the full control effect
Target sequence (P11473 whole entry, looked up): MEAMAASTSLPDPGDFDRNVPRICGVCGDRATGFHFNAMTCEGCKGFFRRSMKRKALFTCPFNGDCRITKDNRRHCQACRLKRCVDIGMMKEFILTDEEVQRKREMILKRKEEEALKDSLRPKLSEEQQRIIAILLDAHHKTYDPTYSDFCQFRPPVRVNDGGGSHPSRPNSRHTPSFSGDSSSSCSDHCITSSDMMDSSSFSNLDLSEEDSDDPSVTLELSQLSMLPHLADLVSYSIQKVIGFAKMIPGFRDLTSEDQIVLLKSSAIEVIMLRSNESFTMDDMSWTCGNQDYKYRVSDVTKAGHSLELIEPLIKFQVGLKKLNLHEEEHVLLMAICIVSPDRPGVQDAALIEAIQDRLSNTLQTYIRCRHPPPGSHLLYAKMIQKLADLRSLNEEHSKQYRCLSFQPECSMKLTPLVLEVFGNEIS
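Measured by FP: displacement of SRC2-3 coactivator peptide from VDR by library compounds, following a two-hour ambient incubation.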
Sfp PPTase inh – Sfp phosphopantetheinyl transferase inhibition | Q9F4F7 | Biochemical Sfp PPTase activity, qHTS | Potency, µM, inactives show largest response in the series, negative = inhibition, usual class: inhibitors | hit rate 3.5% among 310,000 | AID 1490;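 note: the enzyme is Sfp with the accession as filed and its product quenches rhodamine fluorescence; 0% = enzyme reaction without inhibitor and -100% = no enzyme wells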
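Sfp 15 nM + cpd, 15 min RT; start w/ rhodamine-CoA 5 uM, BHQ-2-YbbR 12.5 uM (final); 50 mM Hepes pH 7.6, 10 mM MgCl2, 0.01% NP-40, 0.01% BSA; read 525/598 nm at 0 and 30 min.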
ALOX12 inh – blocks human arachidonate 12S-lipoxygenase | P18054 | purified 12hLO, xylenol orange hydroperoxide absorbance | Potency, µM (highest dose often 108 µM), for inactives: at the highest dose activity change, negative = inhibition, usual class: inhibitors | hit rate 1.1% among 580,000 | AID 1671190; note: % is set by controls: 0 for no effect and ±100 for the full control effect
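Hydroperoxide product was detected by ferrous iron/xylenol orange as the 573 to 405 nm absorbance ratio. Arachidonic acid at 40 uM (final) was turned over for 30 min at room temperature by 150 nM human 12hLO, pH 7.0 Hepes buffer, after 15 min compound preincubation.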
G9a inh – blocks human histone lysine methyltransferase G9a; Q96KQ7; G9a H3K9 monomethylation, AlphaScreen, 2 h; Potency, µM (series often up to 102 µM), without a hit: at the top dose activity, negative = inhibition, actives largely listed as inhibitors; hit rate 8.8% among 350,000; note: % is set by controls: 0 for no effect and ±100 for the full control effect; nearly all actives have a fitted effect of over 75% in size
Target sequence (Q96KQ7 913-1193 limits assumed): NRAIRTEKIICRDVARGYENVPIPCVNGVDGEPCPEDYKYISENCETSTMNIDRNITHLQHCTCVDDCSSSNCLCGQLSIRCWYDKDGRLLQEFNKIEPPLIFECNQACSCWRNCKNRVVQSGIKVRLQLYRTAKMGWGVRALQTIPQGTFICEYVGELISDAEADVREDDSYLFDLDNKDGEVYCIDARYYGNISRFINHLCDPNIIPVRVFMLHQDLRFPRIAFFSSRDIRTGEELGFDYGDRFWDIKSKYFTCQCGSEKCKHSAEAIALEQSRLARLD
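Compounds were preincubated with 20 nM G9a for 15 min, after which biotinylated H3K9 peptide (500 nM) and SAM (20 uM) started a 2 h room-temperature reaction. Monomethylated product was quantified by antibody-based AlphaScreen chemiluminescence.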
Glioma ERSR ind – ER stress response induction in glioma | Potency, µM, for inactives: top-dose activation, usual class: activators | AID 602332 | U87-MG GRP78 promoter luciferase reporter, 16 h | hit rate 0.02% among 420,000; note: series mostly up to about 76 µM; % of control where 0% means no effect; nearly all actives have a fitted effect of over 35% in size
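Stably transfected U87-MG human glioma cells carrying a GRP78-based luminescent sensor were seeded at 1000 cells/well, pin-dosed with compounds and incubated 16 h. Luciferase reagent was then added, and end-point luminescence was read after 10 min at room temperature.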
* marks the source's active call; other numbers are inactive results; ! = not active in a repeat; [ ] = remark or other dose. Calls come from the whole dose curve; as a rule, active = well fitted curve in the direction sought with a large enough effect; inconclusive = small, poorly fitted or top-dose-only effect, or another doubt; inactive = no such curve, though single readings can be large; an effect the other way counts as inactive or inconclusive. Potency is the fitted concentration of half-maximal effect.

What do the screens show for `N#C/C(=C(/O)c1ccccc1)c1nc2ccccc2[nH]1`?
ALOX12 inh: 9%

Results for COc1ccc(-n2c(CNC(=O)COc3ccc(Cl)cc3)n[nH]c2=S)cc1 ?
VDR inh: -10%; Sfp PPTase inh: 8%; ALOX12 inh: inconclusive; G9a inh: 2.5µM*; Glioma ERSR ind: 2%

Results for COc1ccc(C(=O)N2C[C@@H]3CCCN4CCC[C@@H]([C@H]34)[C@H]2CCCC(=O)NCc2ccccc2)cc1 ?
ALOX12 inh: -4%

Results for CCOC(=O)c1c(/N=C/c2ccccc2O)sc2c1CCC2 ?
VDR inh: -7%; Sfp PPTase inh: -14%; ALOX12 inh: inconclusive; G9a inh: 71µM*; Glioma ERSR ind: -5%

How did CCN(CC)c1ccc(/C=N/N2CCN(c3ccccn3)CC2)cc1 do in these assays?
VDR inh: -4%; Sfp PPTase inh: 18%; ALOX12 inh: 77%; G9a inh: 56µM*; Glioma ERSR ind: -3%

How did Cc1ccc(NC2Sc3ccccc3NC2=O)cc1 (stereo not given) do in these assays?
VDR inh: 11µM*; Sfp PPTase inh: 8.9µM*; ALOX12 inh: 7.1µM*; G9a inh: 1.8µM*; Glioma ERSR ind: -10%

How did CSc1ccccc1C(=O)Nc1ccccc1C(=O)NC(C)C do in these assays?
VDR inh: 79µM*; Sfp PPTase inh: -6%; ALOX12 inh: inconclusive; G9a inh: 23%[12.7 µM]; Glioma ERSR ind: 0%

Results for Cc1ccc(NC(=O)/C=C/c2cccs2)cc1 ?
ALOX12 inh: 3%

How did O=C(O)/C=C/c1ccc2ccccc2n1 do in these assays?
VDR inh: -10%; Sfp PPTase inh: 1%; ALOX12 inh: -2%; G9a inh: -4%[59 µM]; Glioma ERSR ind: -4%

How did O=C1NC(=S)CN1c1ccccc1 do in these assays?
VDR inh: 32µM*; Sfp PPTase inh: 5.6µM*; ALOX12 inh: inconclusive; G9a inh: 11µM*; Glioma ERSR ind: -1%

Results for Cc1[nH]c2ccc(F)cc2c(=O)c1SC(F)(F)C(F)C(F)(F)F (stereo not given) ?
VDR inh: 2%; Sfp PPTase inh: -13%; ALOX12 inh: -20%; G9a inh: 32µM*; Glioma ERSR ind: -4%

How did COc1ccc(CCN2CC(C(=O)N(C)Cc3ccccn3)CCC2=O)cc1 (stereo not given) do in these assays?
ALOX12 inh: -18%; Glioma ERSR ind: -2%

How did CC1CCC/C(=C(\C#N)c2nc(-c3ccccc3)cs2)C1 (stereo not given) do in these assays?
ALOX12 inh: -15%

Results for Cc1cc(=O)[nH]c(SCC(=O)NNC(=O)Cc2ccccc2)n1 ?
VDR inh: 8%; Sfp PPTase inh: -7%; ALOX12 inh: 14%; G9a inh: 36%; Glioma ERSR ind: -3%

Results for O=C(N/N=C\c1ccc(-c2ccccc2[N+](=O)[O-])o1)C1COc2cc3ccccc3cc2O1 (stereo not given) ?
VDR inh: inconclusive; Sfp PPTase inh: 17%; ALOX12 inh: 0%; G9a inh: inconclusive; Glioma ERSR ind: -2%

What do the screens show for `Cc1ccc(C(=O)CSc2nnc(CNc3ccc(C)cc3C)o2)cc1`?
VDR inh: -12%; Sfp PPTase inh: -15%; ALOX12 inh: 0%; G9a inh: 6%[12.7 µM]; Glioma ERSR ind: -2%

Results for COc1ccc2c3c([nH]c2c1)[C@@H](CO)N(Cc1ccccc1Cl)CC31CN(C(=O)C2CC2)C1 ?
ALOX12 inh: 16µM*

What do the screens show for `Cc1ccc(-c2csc3ncnc(OCC(=O)NC(=O)NCc4ccco4)c23)cc1`?
VDR inh: -30%; Sfp PPTase inh: inconclusive; ALOX12 inh: inconclusive; G9a inh: 56µM*; Glioma ERSR ind: -1%

How did N#Cc1ccccc1S(=O)(=O)NC1CCSc2c(F)cccc21 (stereo not given) do in these assays?
ALOX12 inh: -4%

How did COc1ccccc1CNS(=O)(=O)c1ccc(N2C(=O)C(C)CS2(=O)=O)cc1 (stereo not given) do in these assays?
ALOX12 inh: -4%

How did CC(C)[C@H](NC(=O)c1ccccc1)C(=O)OCC(=O)c1ccc2c(c1)NC(=O)CO2 do in these assays?
VDR inh: -12%; Sfp PPTase inh: -4%; ALOX12 inh: inconclusive; G9a inh: 14µM*; Glioma ERSR ind: -4%

Results for CCN(CC)c1ccc(CN(C(=O)Cc2coc3ccc(C)cc23)C2CCS(=O)(=O)C2)cc1 (stereo not given) ?
VDR inh: 1%; ALOX12 inh: -19%; G9a inh: 10µM*; Glioma ERSR ind: -3%

Results for C=C(C)C(=O)Nc1ccc2c(c1)OCCOCCOCCO2 ?
VDR inh: 0%; Sfp PPTase inh: 5%; ALOX12 inh: 0%; G9a inh: 10µM*; Glioma ERSR ind: 0%

Results for COc1ccc(/C=C2/CCc3ccccc3C2=O)cc1OC ?
VDR inh: -17%; Sfp PPTase inh: -15%; ALOX12 inh: -19%; G9a inh: -1%[59 µM]; Glioma ERSR ind: 3%

What do the screens show for `CC(Sc1n[nH]c(=O)[nH]c1=O)C(=O)OCc1ccccc1` (stereo not given)?
VDR inh: 2%; Sfp PPTase inh: 79µM*; ALOX12 inh: 13%; G9a inh: inconclusive; Glioma ERSR ind: -3%

Results for CCNc1nc2ccccc2nc1C(C#N)S(=O)(=O)c1ccc(C)c(C)c1 (stereo not given) ?
ALOX12 inh: 14µM*

How did CN1CCN(S(=O)(=O)c2cccc(C(=O)Nc3ccccc3N3CCCCC3)c2)CC1 do in these assays?
VDR inh: -6%; ALOX12 inh: 6%; G9a inh: 4%[12.7 µM]; Glioma ERSR ind: -5%

Results for Cc1ccc(C(=O)Cn2c(=N)n(CCN3CCOCC3)c3ccccc32)cc1 ?
VDR inh: 12%; ALOX12 inh: 7%; G9a inh: 5%[0.501 µM]; Glioma ERSR ind: -4%

Results for Cc1ccc(-c2noc(C3CCN(S(=O)(=O)c4ccc5c(c4)OCCO5)CC3)n2)o1 ?
VDR inh: 3%; Sfp PPTase inh: 8%; ALOX12 inh: -4%; G9a inh: 16µM*; Glioma ERSR ind: -1%

What do the screens show for `NC1(C(=O)O)CCc2cc(P(=O)(O)O)ccc21` (stereo not given)?
VDR inh: 6%; Sfp PPTase inh: 56µM*; ALOX12 inh: -1%; G9a inh: -2%[59 µM]; Glioma ERSR ind: -2%

Results for N#CC1=C2SCN(Cc3ccco3)CN2C(=O)CC1c1c(F)cccc1Cl (stereo not given) ?
VDR inh: inconclusive; Sfp PPTase inh: 2.8µM*; ALOX12 inh: inconclusive; G9a inh: 1.6µM*; Glioma ERSR ind: -4%

Results for Cc1onc(-c2ccccc2Cl)c1C(=O)NC(=S)Nc1ccccc1C(N)=O ?
VDR inh: 4%; Sfp PPTase inh: 50µM*; ALOX12 inh: inconclusive; G9a inh: inconclusive; Glioma ERSR ind: 0%

Screening results deposited in PubChem by National Center for Advancing Translational Sciences (NCATS).
